Read-out in assay [1]: Vascular endothelial growth factor receptor 2 (Homo sapiens) (UniProt P35968)
The assay can be described thus: BSK_4H_VEGFRII: BioMAP Diversity Plus: 4H Assay for Vascular endothelial growth factor receptor 2 (VEGFR2) Biomarker Activity (AID 2283031).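 As to AC50: cell-surface VEGFR2 protein level quantified by ELISA.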 To be noted: primary human endothelial cells (HUVEC); actives raise or lower the signal. The essentials:
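Primary human umbilical vein endothelial cells in the BioMAP 4H system were dosed with test chemical, and 24 h later VEGFRII was measured by ELISA. Activity was fitted bidirectionally against DMSO as negative control and baseline.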

Read-out in assay [2]: Human Leukocyte Antigen - DR isotype (HLADR), HLA-DRA (gene 3122)
The assay is described as follows: BSK_BE3C_HLADR: BioMAP Diversity Plus: BE3C Assay for Human Leukocyte Antigen - DR isotype (HLADR) Biomarker Activity (AID 2283032). The settings on record: primary human bronchial epithelial cells; actives raise or lower the signal. The essentials: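 Human primary bronchial epithelial cells (BE3C system) exposed to compound for 24 hours; cell-surface HLA-DR measured by ELISA, fitted bidirectionally relative to DMSO. Total protein by SRB in parallel cultures tracked cytotoxicity.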

Read-out in assay [3]: Vascular cell adhesion molecule 1 (VCAM1), VCAM1 (gene 7412)
The assay is described as follows: BSK_4H_VCAM1: BioMAP Diversity Plus: 4H Assay for Vascular cell adhesion molecule 1 (VCAM1) Biomarker Activity (AID 2283033). To be noted: primary human endothelial cells (HUVEC); actives raise or lower the signal. The essentials: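 Primary human umbilical vein endothelial cells, 4H stimulation system, treated for 24 h; cell-surface VCAM-1 quantified by ELISA. Bidirectional fitting against DMSO; cytotoxicity tracked by SRB total-protein staining in parallel cultures.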

Read-out in assay [4]: Interferon-gamma inducible Protein 10 (IP10), CXCL10 (gene 3627)
The assay can be described thus: BSK_BE3C_IP10: BioMAP Diversity Plus: BE3C Assay for Interferon-gamma inducible Protein 10 (IP10) Biomarker Activity (AID 2283034). The settings on record: primary human bronchial epithelial cells; actives raise or lower the signal. In outline: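 Primary human bronchial epithelial cells, with IP-10 measured by ELISA 24 hours after chemical dosing. Bidirectional fit against DMSO; cytotoxicity checked by SRB total protein staining in parallel cultures.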

Read-out in assay [5]: Monokine induced gamma interferon (MIG), CXCL9 (gene 4283)
The assay is described as follows: BSK_BE3C_MIG: BioMAP Diversity Plus: BE3C Assay for Monokine induced gamma interferon (MIG) Biomarker Activity (AID 2283035). The settings on record: primary human bronchial epithelial cells; actives raise or lower the signal. In outline:
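ELISA read-out of MIG in human lung bronchial epithelial primary cultures, 24 h post-dosing. Bidirectional curve fit vs DMSO baseline.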

Read-out in assay [6]: Transforming growth factor beta 1 (TGFb1), TGFB1 (gene 7040)
The assay can be described thus: BSK_BE3C_TGFb1: BioMAP Diversity Plus: BE3C Assay for Transforming growth factor beta 1 (TGFb1) Biomarker Activity (AID 2283036). To be noted: primary human bronchial epithelial cells; actives raise or lower the signal. The essentials: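 Primary human bronchial epithelial cells dosed with chemical; TGF-b1 measured by ELISA 24 h after dosing. Bidirectional curve fitting against DMSO negative control; SRB total-protein staining in parallel cultures gauged cytotoxicity.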

Read-out in assay [7]: Plasminogen activator inhibitor-1 (PAI1), SERPINE1 (gene 5054)
The assay is described as follows: BSK_BE3C_PAI1: BioMAP Diversity Plus: BE3C Assay for Plasminogen activator inhibitor-1 (PAI1) Biomarker Activity (AID 2283037). The settings on record: primary human bronchial epithelial cells; actives raise or lower the signal. The essentials: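 Primary human bronchial epithelial cells (BE3C system) exposed 24 h; PAI-1 quantified by ELISA. Parallel sulforhodamine B staining of total protein flags cytotoxicity. Bidirectional fit versus DMSO.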

Read-out in assay [8]: urokinase plasminogen activator (uPA), PLAU (gene 5328)
The assay can be described thus: BSK_BE3C_uPA: BioMAP Diversity Plus: BE3C Assay for urokinase plasminogen activator (uPA) Biomarker Activity (AID 2283038).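 Also: uPA protein level quantified by ELISA in cell cultures; uPA read one day after compound addition.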 The settings on record: primary human bronchial epithelial cells; actives raise or lower the signal. In outline:
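Human primary bronchial epithelial cells were exposed to chemical for 24 h, then uPA levels were measured by ELISA. Responses were fitted bidirectionally against DMSO as negative control and baseline. Parallel SRB staining of total protein gauged overt cytotoxicity.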

Read-out in assay [9]: Urokinase-type plasminogen activator receptor (uPAR), PLAUR (gene 5329)
The assay can be described thus: BSK_BE3C_uPAR: BioMAP Diversity Plus: BE3C Assay for Urokinase-type plasminogen activator receptor (uPAR) Biomarker Activity (AID 2283039).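 Also: cells exposed to compound for one day before measurement.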 The settings on record: primary human bronchial epithelial cells; actives raise or lower the signal. The essentials:
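Primary human bronchial epithelial cells dosed for 24 h; uPAR quantified by ELISA with bidirectional fitting against DMSO. Overt cytotoxicity assessed in parallel cultures by SRB total-protein staining (0.1% SRB, 560 nm).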

Read-out in assay [10]: Interleukin-6 (IL6), IL6 (gene 3569)
The assay is described as follows: BSK_CASM3C_IL6: BioMAP Diversity Plus: CASM3C Assay for Interleukin-6 (IL6) Biomarker Activity for (AID 2283040). To be noted: primary human coronary artery smooth muscle cells; actives raise or lower the signal.

Read-out in assay [11]: Interleukin-8 (IL8), CXCL8 (gene 3576)
The assay can be described thus: BSK_CASM3C_IL8: BioMAP Diversity Plus: CASM3C Assay for Interleukin-8 (IL8) Biomarker Activity (AID 2283042).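 Also: IL-8 protein level quantified by ELISA.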 The settings on record: primary human coronary artery smooth muscle cells; actives raise or lower the signal.

Read-out in assay [12]: Human Leukocyte Antigen - DR isotype (HLADR), HLA-DRA (gene 3122)
The assay can be described thus: BSK_CASM3C_HLADR: BioMAP Diversity Plus: CASM3C Assay for Human Leukocyte Antigen - DR isotype (HLADR) Biomarker Activity (AID 2283043).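 Also: cell-surface HLA-DR protein level quantified by ELISA.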 To be noted: primary human coronary artery smooth muscle cells; actives raise or lower the signal.

Read-out in assay [13]: Macrophage colony-stimulating factor (MCSF), CSF1 (gene 1435)
The assay can be described thus: BSK_CASM3C_MCSF: BioMAP Diversity Plus: CASM3C Assay for Macrophage colony-stimulating factor (MCSF) Biomarker Activity (AID 2283044).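 Also: M-CSF protein amount quantified by ELISA after 24 h exposure.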 The settings on record: primary human coronary artery smooth muscle cells; actives raise or lower the signal.

Read-out in assay [14]: Low-density lipoprotein receptor (LDLR), LDLR (gene 3949)
The assay can be described thus: BSK_CASM3C_LDLR: BioMAP Diversity Plus: CASM3C Assay for Low-density lipoprotein receptor (LDLR) Biomarker Activity (AID 2283045).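 Also: LDLR protein level on the cell surface quantified by ELISA.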 The settings on record: primary human coronary artery smooth muscle cells; actives raise or lower the signal.

Read-out in assay [15]: Monocyte Chemoattractant Protein-1 (MCP1), CCL2 (gene 6347)
The assay is described as follows: BSK_CASM3C_MCP1: BioMAP Diversity Plus: CASM3C Assay for Monocyte Chemoattractant Protein-1 (MCP1) Biomarker Activity (AID 2283046).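 Also: MCP-1 level quantified by ELISA 24 h after dosing.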 To be noted: primary human coronary artery smooth muscle cells; actives raise or lower the signal.

Assay [16] can be described thus: BSK_CASM3C_Proliferation: Cell Proliferation Assessment in the BioMAP Diversity Plus: CASM3C Assay (AID 2283047).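 Also: sulforhodamine B total protein stain as relative cell number at 560 nm; sub-confluent cells exposed 48 h before staining; fitted both ways against DMSO so gain or loss of cell number.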 The settings on record: primary human coronary artery smooth muscle cells.
Read-out in assay [17]: Monokine induced gamma interferon (MIG), CXCL9 (gene 4283)
The assay can be described thus: BSK_CASM3C_MIG: BioMAP Diversity Plus: CASM3C Assay for Monokine induced gamma interferon (MIG) Biomarker Activity (AID 2283048). The settings on record: primary human coronary artery smooth muscle cells; actives raise or lower the signal.

Read-out in assay [18]: serum amyloid A (SAA), SAA1 (gene 6288)
The assay is described as follows: BSK_CASM3C_SAA: BioMAP Diversity Plus: CASM3C Assay for serum amyloid A (SAA) Biomarker Activity (AID 2283049).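 Also: SAA protein level quantified by ELISA.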 To be noted: primary human coronary artery smooth muscle cells; actives raise or lower the signal.

Values joined by “and” are separate entries in the source; they are usually repeats but may differ in a detail not shown here. Identical values can stand only once. A structure can be active in one record and inactive in another. Active and inactive are the calls of the source. The calls were made as follows: active = hit-call score of the fitted dose curve at least 0.9, where 1 is the maximum; inactive = score below 0.9.

Our source for the outcome and AC50 values is PubChem BioAssay (EPA / NIEHS).

Consider `CC(C)c1cccc(C(C)C)c1N`, for which the result in [1], in assay [2], in assay [4], in [5], in assay [6] and in assay [7] was inactive. The result in assay [8], in assay [9], in [10], in [11], in assay [12] and in assay [13] was inactive. Besides, the outcome in assay [14], in assay [15], in assay [16], in [17] and in assay [18] was inactive. Further, the half-maximal activity concentration (AC50) in [3] is 32 µM (active).
For the compound `CCOC(=O)/C=C\C(=O)OCC`, the result in assay [1], in assay [2], in [3], in assay [4], in assay [5] and in [6] was inactive. In addition, the result in [7], in assay [8], in assay [9], in assay [10], in [11] and in assay [12] was inactive. Also, the result in assay [13], in [14], in [15], in assay [16], in assay [17] and in assay [18] was inactive.
As for `CCNc1nc(NC(C)(C)C)nc(OC)n1`, the outcome in assay [1], in [2], in assay [3], in [4], in [5] and in assay [6] was inactive. In addition, the outcome in assay [7], in assay [8], in [9], in assay [10], in assay [11] and in assay [12] was inactive. In addition, the result in [13], in assay [14], in assay [15], in assay [16], in assay [17] and in assay [18] was inactive.
For `CCCCCCCCCCCC(=O)N(C)CC(=O)O`, the AC50 in assay [1] was 9.25 µM (active) and 120 nM (active); in assay [3] it was 3.87 µM (active) and 2.41 µM (active); in assay [17], 30.9 µM (active). In addition, the result in [2], in [4], in [5], in assay [7], in [8] and in assay [9] was inactive. Also, the outcome in assay [10], in assay [11], in assay [12], in assay [13], in [14] and in assay [15] was inactive. Further, the outcome in assay [16], in [17] and in assay [18] was inactive.

In general, AC50 refers to the concentration at which the activity in the assay is half-maximal.
